Results from the supplement of paper PMC6555819.

Legend:
Test in all cases: PBM binding z-score (relative to random genomic background probes); higher = stronger binding; sequences stand for … in GC…GCGATTGACAGCGTAGAATGAAGG
[1] = tested on: FXR:RXRa (NR concentration 270 nM, RXRa partner concentration 90 nM)
How it was run: (§1)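 On custom Agilent 4×180K arrays, double-stranded probes with 34-nt variable regions carried direct-repeat seeds, single-nucleotide variants, half-site ablations or random human genomic background. Ligand-free nuclear receptor dimers were applied for 1 h, and binding was read with antibodies against each partner (one per run). Binding z-scores come from regression-normalized fluorescence, with the random background probes as reference.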

[2] = tested on: LXRa:RXRa (NR concentration 270 nM, RXRa partner concentration 90 nM)
How it was run: as §1

[3] = tested on: LXRa homodimer (NR concentration 270 nM)
How it was run: as §1

[4] = tested on: LXRb:RXRa (NR concentration 270 nM, RXRa partner concentration 90 nM)
How it was run: as §1

[5] = tested on: LXRb homodimer (NR concentration 270 nM)
How it was run: as §1

[6] = tested on: PPARa:RXRa (NR concentration 270 nM, RXRa partner concentration 90 nM)
How it was run: as §1

[7] = tested on: PPARg:RXRa (NR concentration 180 nM, RXRa partner concentration 90 nM)
How it was run: as §1

[8] = tested on: PPARg:RXRa 270nM:90nM, anti-RXR (NR concentration 270 nM, RXRa partner concentration 90 nM)
How it was run: as §1

[9] = tested on: PPARg:RXRa 30nM:10nM, anti-RXR (NR concentration 30 nM, RXRa partner concentration 10 nM)
How it was run: as §1

[10] = tested on: PPARg:RXRa 90nM:30nM, anti-RXR (NR concentration 90 nM, RXRa partner concentration 30 nM)
How it was run: as §1

[11] = tested on: PPARg:RXRa DBDmut IVT, anti-RXR (DBD mutation: RXRa K156A/R161A, NR concentration 270 nM, RXRa partner concentration 90 nM)
How it was run: as §1

[12] = tested on: PPARg:RXRa IVT, anti-PPARg (NR concentration 270 nM, RXRa partner concentration 90 nM)
How it was run: as §1

[13] = tested on: PPARg DBDmut:RXRa IVT, anti-PPARg (DBD mutation: PPARg1 K132A/R137A, NR concentration 270 nM, RXRa partner concentration 90 nM)
How it was run: as §1

[14] = tested on: PPARg DBDmut IVT, anti-PPARg (DBD mutation: PPARg1 K132A/R137A, NR concentration 270 nM)
How it was run: as §1

[15] = tested on: PPARg homodimer (NR concentration 180 nM)
How it was run: as §1

[16] = tested on: PXR:RXRa (NR concentration 270 nM, RXRa partner concentration 90 nM)
How it was run: as §1

[17] = tested on: PXR homodimer (NR concentration 270 nM)
How it was run: as §1

[18] = tested on: RARa:RXR (NR concentration 270 nM, RXRa partner concentration 90 nM)
How it was run: as §1

[19] = tested on: RARa homodimer (NR concentration 270 nM)
How it was run: as §1

[20] = tested on: RARb:RXRa (NR concentration 270 nM, RXRa partner concentration 90 nM)
How it was run: as §1

Sequence | PBM binding z-score [1] | PBM binding z-score [2] | PBM binding z-score [3] | PBM binding z-score [4] | PBM binding z-score [5] | PBM binding z-score [6] | PBM binding z-score [7] | PBM binding z-score [8] | PBM binding z-score [9] | PBM binding z-score [10] | PBM binding z-score [11] | PBM binding z-score [12] | PBM binding z-score [13] | PBM binding z-score [14] | PBM binding z-score [15] | PBM binding z-score [16] | PBM binding z-score [17] | PBM binding z-score [18] | PBM binding z-score [19] | PBM binding z-score [20]
TCTAGCAGGACAGAGGGTCACTCAAGAGGTACGG | 0.869 | 1.11 | -0.354 | 1.18 | -0.839 | 2.19 | 1.45 | 2.25 | 2.15 | 2.31 | 0.809 | 0.465 | -0.0481 | -0.462 | 0.414 | 1.48 | -0.392 | 2.3 | -0.209 | 2.06
ACCGACAGGTGATGAAGGTAACTCAGGCTATCAT | -0.0834 | -0.243 | -0.257 | -0.498 | -0.393 | 0.179 | 0.492 | -0.102 | -0.173 | -0.00846 | 0.339 | 0.157 | 0.484 | 0.654 | 0.0692 | -0.165 | -0.395 | 0.291 | 0.18 | 0.0834
CAGCCAAGGTCAGGGCCAGTATAGGAGGAACGTT | 5.13 | 3.08 | -0.277 | 2.25 | -0.506 | 4.22 | 2.73 | 2.77 | 0.584 | 1.61 | 1.56 | 2.1 | -0.336 | -0.871 | 2.33 | 2.13 | 0.199 | 3.09 | 0.299 | 4.73
TCAGACAGTTGAAGGTAACTCAGGTACGCAGTCG | 0.761 | 1.54 | 0.0812 | 0.579 | -0.363 | 1 | 0.579 | 2.27 | 3.99 | 3.4 | 2.22 | 0.0381 | -0.122 | -0.183 | 0.684 | 0.701 | 0.165 | 0.843 | -0.196 | 0.547
CGAACTAGGTCAGCACAGGACAGTGAAGGATGAT | 1.86 | 1.18 | -0.345 | 0.466 | -0.737 | 3.51 | 6.07 | 5.31 | 2.4 | 4.32 | 7.7 | 7.61 | 0.871 | 0.245 | 1.37 | 1.42 | -0.395 | 1.03 | 0.213 | 3.65
ATATGTAGATTACATCCGGGTCATTCAGGCTATG | 1.18 | 1.51 | 0.625 | 1.99 | 0.664 | 2.51 | 1.42 | 1.25 | 0.659 | 1 | 1.44 | 2.32 | 1.43 | 1.61 | 1.18 | 2.53 | 1.22 | 2.88 | 0.587 | 1.38
AGAATGAGGTTATCAAGATCAGGGAATTGCGGTC | 1.64 | 1.37 | 0.0557 | 1.14 | -0.163 | 2.8 | 1.6 | 2.08 | 0.462 | 1.29 | 3.5 | 2.6 | 0.708 | -0.123 | 0.956 | 1.27 | 0.0679 | 1.67 | 0.465 | 1.71
CCTTTCGGGTCACGAGGTTATAGCACGACGAGCG | 6.94 | 4.87 | 0.634 | 4.2 | 0.882 | 6.42 | 7.34 | 6.75 | 2.96 | 5.52 | 3.85 | 5.47 | 3.53 | 2.42 | 2.82 | 4.93 | 0.795 | 6.44 | 0.862 | 4.99
TCTAGTTGGTCACGGAAGTCACACACGACGGGTA | 0.525 | 0.526 | 0.27 | 0.598 | 0.323 | 1.21 | 1.27 | 1.85 | 3.33 | 2.65 | 2.3 | 2.31 | 1.45 | 0.841 | 1.08 | 0.653 | 0.0861 | 1.01 | 1.21 | 1.65
CCGAGTAGGTTATGGGGCAGTCAGGCAACGGTGA | 0.0419 | 0.326 | -0.0975 | 0.378 | -0.292 | 1.76 | 2.58 | 3.74 | 1.39 | 3.3 | 2.72 | 3.05 | -0.267 | -0.985 | 0.752 | -0.312 | 0.274 | -0.198 | 0.265 | 0.933
CTCGACAGGTCGTGCTCAGGTGAGTATACCAAAC | 0.806 | 0.431 | -0.39 | 0.643 | -0.717 | 1.59 | 0.0674 | 0.515 | -0.386 | -0.107 | 0.245 | 0.534 | -0.84 | -0.0221 | 0.723 | 0.437 | -0.328 | 1.08 | -0.81 | 1.42
